According to PubChem BioAssay (EPA / NIEHS):
Inconclusive results are not listed. Calls of active or inactive are those of the source. The calls were made as follows, unless noted: active = hit-call score of the fitted dose curve at least 0.9, where 1 is the maximum; inconclusive = response in the unintended direction; inactive = score below 0.9.

Experiments:
[1] = Tanguay_ZF_120hpf_PE_legacy: (Legacy) Oregon State University Tanguay Lab 120 Hour Post-fertilization zebrafish Assay for Pericardial Edema (AID 2283640);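 as to AC50: potency for increased incidence of pericardial edema versus DMSO baseline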
Summary of the method: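 Tropical 5D wild-type zebrafish embryos were exposed statically to 120 hpf at 28C, sealed and foil-covered, in 0.64% DMSO final. Pericardial edema was scored present/absent by brightfield microscopy; dead embryos were not scored.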

[2] = Tanguay_ZF_120hpf_BRAI_legacy: (Legacy) Oregon State University Tanguay Lab 120 Hour Post-fertilization zebrafish Assay for Brain Malformation (AID 2283641)
Summary of the method: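 Tropical 5D wild-type zebrafish embryos were exposed statically in sealed, foil-covered plates at 28C until 120 hpf, with 0.64% (vol/vol) final DMSO. Brain malformation was scored present/absent by brightfield microscopy, relative to DMSO baseline.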

[3] = Tanguay_ZF_120hpf_SOMI_legacy: (Legacy) Oregon State University Tanguay Lab 120 Hour Post-fertilization zebrafish Assay for Somite Malformation (AID 2283647)
Summary of the method: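 Tropical 5D wild-type zebrafish embryos, dechorionated with pronase at 4 hpf, were placed singly at 6 hpf and statically exposed until 120 hpf at 28C in 0.64% DMSO. Somite malformation was scored present/absent by brightfield microscopy versus DMSO.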

[4] = Tanguay_ZF_120hpf_CFIN_legacy: (Legacy) Oregon State University Tanguay Lab 120 Hour Post-fertilization zebrafish Assay for Caudal Fin Malformation (AID 2283649)
Summary of the method: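 Tropical 5D wild-type embryos, dechorionated with pronase at 4 hpf, were placed singly in wells at 6 hpf and statically exposed to compound at 28C until 120 hpf (0.64% DMSO). Caudal fin malformation was scored present/absent by brightfield microscopy.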

[5] = Tanguay_ZF_120hpf_PIG_legacy: (Legacy) Oregon State University Tanguay Lab 120 Hour Post-fertilization zebrafish Assay for Pigmentation Malformation (AID 2283650)
Summary of the method: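 Tropical 5D wild-type zebrafish embryos, dechorionated with pronase at 4 hpf, were exposed singly from 6 hpf to 120 hpf statically at 28C in sealed, dark plates with 0.64% DMSO; pigmentation scored present/absent by brightfield microscopy, fitted against DMSO.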

[6] = Tanguay_ZF_120hpf_SWIM_legacy: (Legacy) Oregon State University Tanguay Lab 120 Hour Post-fertilization zebrafish Assay for Swim Bladder Malformation (AID 2283654);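 also: swim bladder malformation in each larva scored yes or no under brightfield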
Summary of the method: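 Dechorionated Tropical 5D wild-type embryos, placed singly from 6 hpf, were statically exposed at 28C to 120 hpf with 0.64% DMSO final; swim bladder malformation was scored present/absent by brightfield microscopy, gain of signal relative to DMSO controls.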

[7] = Tanguay_ZF_120hpf_NC_legacy: (Legacy) Oregon State University Tanguay Lab 120 Hour Post-fertilization zebrafish Assay for Notochord and Tail Malformation (AID 2283656)
Summary of the method: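 Dechorionated Tropical 5D wild-type zebrafish embryos, one per well from 6 hpf, statically exposed to 120 hpf at 28C in 0.64% DMSO final. Notochord distortion scored present/absent by brightfield; dead embryos excluded.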

[8] = Tanguay_ZF_120hpf_TR_legacy: (Legacy) Oregon State University Tanguay Lab 120 Hour Post-fertilization zebrafish Assay for Touch Response (AID 2283667)
Summary of the method: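 Tropical 5D wild-type zebrafish embryos were exposed statically in sealed, foil-covered plates at 28C until 120 hpf, with 0.64% (vol/vol) final DMSO. Touch response was scored as present or absent; embryos that died were not scored.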

[9] = Tanguay_ZF_120hpf_PFIN_legacy: (Legacy) Oregon State University Tanguay Lab 120 Hour Post-fertilization zebrafish Assay for Pectoral Fin Malformation (AID 2283648);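 also: each larva judged yes or no for fin defect by brightfield with dead larvae skipped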
Summary of the method: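 Tropical 5D wild-type embryos, dechorionated with pronase at 4 hpf, were placed singly in wells at 6 hpf and statically exposed until 120 hpf at 28C, sealed and dark, with 0.64% (vol/vol) final DMSO; pectoral fin malformation scored present/absent.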

[10] = Tanguay_ZF_120hpf_TRUN_legacy: (Legacy) Oregon State University Tanguay Lab 120 Hour Post-fertilization zebrafish Assay for Truncated Body (AID 2283655)
Summary of the method: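 Tropical 5D wild-type embryos, dechorionated with pronase at 4 hpf, were placed singly in wells at 6 hpf and statically exposed at 28C until 120 hpf, final DMSO 0.64%. Truncated body was scored present/absent by brightfield microscopy.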

[11] = test system: Thyroperoxidase (TPO), gene 54314; test: CCTE_Simmons_AUR_rTPO: CCTE's Amplex UltraRed Assay for Thyroperoxidase (TPO) Inhibition, Simmons Lab (AID 2283662);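 also: potency for loss of signal meaning inhibition of peroxidase activity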
Summary of the method: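 Endpoint is decreased Amplex UltraRed fluorescence after a 30-min, 37C reaction of rat thyroid microsomes with 300 uM H2O2. Eight test concentrations (5 nM–87.5 uM final) in 0.5% DMSO, three biological replicates each.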

[12] = CCTE_Simmons_CellTiterGLO_HEK293T: Viability Assessment in CCTE's Assays for Thyroperoxidase (TPO) Inhibition, Simmons Lab (AID 2283665);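 as to AC50: cells exposed to compound for 24 h before readout; actives reduce ATP signal below DMSO vehicle meaning cytotoxicity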
Summary of the method: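 HEK293T, 10 000 cells/well, DMEM + 1% FBS; 8-pt titration 5 nM–87.5 uM [final], 0.5% DMSO; 24 hr, 37C, 5% CO2; CellTiter-Glo luminescence; n=3 biological replicates.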

[13] = STM_H9_OrnithineISnorm_perc: Stemina devTOX quickPredict H9 human embryonic stem cell (hESC)-based Assay for Ornithine (ORN) Metabolite Biomarker, Normalized (AID 2283712; active = hit-call score of the fitted dose curve at least 0.9, where 1 is the maximum; inactive = score below 0.9;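 also: ornithine released into spent medium during last day measured by mass spectrometry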)
Summary of the method: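 H9 human embryonic stem cells kept pluripotent receive test chemical over 72 h, refreshed daily by media exchange. Media from the closing 24 h is deproteinized and analysed by UPLC-HRMS on an amide column; ornithine signal is scaled to labelled standard and vehicle.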

[14] = CCTE_Padilla_ZF_144hpf_TERATOSCORE: (Legacy) CCTE's 144 Hour Post-fertilization zebrafish Assay Teratoscore, Padilla Lab (AID 2283679; active = hit-call score of the fitted dose curve at least 0.9, where 1 is the maximum; inactive = score below 0.9;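 as to AC50: zebrafish embryos with chorions exposed by immersion from 6-8 hpf to 5 dpf with daily renewal; teratogenicity score from eye scoring of death hatching and malformations at 144 hpf; higher score means more developmental defects relative to DMSO baseline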)
Summary of the method: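 Larvae scored by eye at 144 hpf for death, hatching and malformations after a day in clean Hanks'. Before that, daily-renewed exposure at 80 uM (0.4% DMSO, 26C) from roughly 6-8 hpf through 5 dpf, 4 embryos per chemical.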

[15] = Tanguay_ZF_120hpf_CIRC_legacy: (Legacy) Oregon State University Tanguay Lab 120 Hour Post-fertilization zebrafish Assay for Circulatory Malformation (AID 2283651)
Summary of the method: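 Read-out: presence or absence of circulatory malformation at 120 hpf, scored by brightfield microscopy, fitted in the gain-of-signal direction against DMSO baseline. Wild-type 5D larvae were exposed from 6 hpf after enzymatic chorion removal.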

[16] = read-out: solute carrier (SLC22A6), SLC22A6 (gene 9356); test: LTEA_HepaRG_SLC22A6: Life Technologies and Expression Analysis (LTEA) Assay for solute carrier (SLC22A6) using HepaRG (AID 2283653; active = hit-call score of the fitted dose curve at least 0.9, where 1 is the maximum; inactive = score below 0.9); details: mRNA level, 48 h; actives raise or lower the signal
Summary of the method: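 Differentiated human HepaRG cells were exposed for 48 h in serum-free induction medium to eight concentrations (top 100 uM, half-log steps, 0.5% DMSO), in duplicate. SLC22A6 mRNA was quantified by qRT-PCR, normalised to ACTB, GAPDH and POLR2A, and fitted bidirectionally against DMSO.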

[17] = read-out: solute carrier (SLC10A1), SLC10A1 (gene 6554); test: LTEA_HepaRG_SLC10A1: Life Technologies and Expression Analysis (LTEA) Assay for solute carrier (SLC10A1) using HepaRG (AID 2283657; active = hit-call score of the fitted dose curve at least 0.9, where 1 is the maximum; inactive = score below 0.9); details: mRNA level, 48 h; actives raise or lower the signal
Summary of the method: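 Differentiated HepaRG cells were plated 48 h, then exposed in serum-free induction medium for 48 h to 8 concentrations (top 100 uM, half-log steps, 0.5% DMSO). SLC10A1 mRNA was quantified by qRT-PCR normalized to ACTB, GAPDH, POLR2A; bidirectional fit versus DMSO.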

[18] = read-out: matrix metalloproteinase-1 (MMP1), MMP1 (gene 4312); test: LTEA_HepaRG_MMP1: Life Technologies and Expression Analysis (LTEA) Assay for matrix metalloproteinase-1 (MMP1) using HepaRG (AID 2283658; active = hit-call score of the fitted dose curve at least 0.9, where 1 is the maximum; inactive = score below 0.9); details: mRNA level, 48 h; actives raise or lower the signal
Summary of the method: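 Differentiated HepaRG cells, plated 48 h then switched to serum-free induction medium, were exposed in duplicate for 48 h to eight half-log concentrations up to 100 uM in 0.5% DMSO; MMP1 mRNA measured by qRT-PCR, normalized to ACTB, GAPDH, POLR2A.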

[19] = read-out: Cytochrome P450 (CYP24A1_1), CYP24A1 (gene 1591); test: LTEA_HepaRG_CYP24A1_1: Life Technologies and Expression Analysis (LTEA) Assay for Cytochrome P450 (CYP24A1_1) using HepaRG (AID 2283671; active = hit-call score of the fitted dose curve at least 0.9, where 1 is the maximum; inactive = score below 0.9); details: mRNA level, 48 h; actives raise or lower the signal
Summary of the method: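 HepaRG, 48 h exposure, 8-pt half-log series from 100 uM in 0.5% DMSO, duplicates. Readout: TaqMan qRT-PCR of CYP24A1 mRNA, housekeeping-normalized (ACTB/GAPDH/POLR2A). Bidirectional curve fit vs DMSO baseline.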

Measured: AC50

O=[N+]([O-])C(CO)(CO)CO
inactive: [1] | [2] | [3] | [4] | [5] | [6] | [7] | [8]

C=CCc1ccc(O)c(OC)c1
active: [11] 6.16 µM
inactive: [1] | [2] | [3] | [9] | [4] | [5] | [6] | [10] | [12] | [8]

OC[C@@H](O)[C@@H](O)[C@H](O)[C@H](O)CO
inactive: [1] | [2] | [3] | [9] | [4] | [5] | [6] | [7] | [8] | [13]

CC1(C)CC(N=C=O)CC(C)(CN=C=O)C1 (stereo not given)
not listed: [11] | [12] | [13] | [15] | [16] | [17] | [18] | [19]
inactive: all other assays above

CC(C)(C)c1cc(O)c(C(C)(C)C)cc1O
active: [1] 34.3 µM | [11] 3.58 µM | [12] 27.5 µM | [8] 34.6 µM | [14] 1.19 µM
inactive: [2] | [3] | [4] | [5] | [6] | [10]

O=C(OCCCCCOC(=O)c1ccccc1)c1ccccc1
not listed: [11] | [12] | [13] | [15] | [16] | [17] | [18] | [19]
inactive: all other assays above

COc1cc(-c2nc(NC(=O)c3cc4cc(C)cc(C)c4n3CC(=O)O)sc2CCC2CCCCC2)c(OC)cc1Cl
inactive: [1] | [2] | [3] | [9] | [4] | [5] | [6] | [10] | [7] | [8]

CCCCCCCCCCO
inactive: [1] | [2] | [3] | [9] | [4] | [5] | [10] | [7] | [8] | [14]

O=c1[nH]cc(F)c(=O)[nH]1
active: [13] 4.61 µM
inactive: [1] | [2] | [3] | [9] | [4] | [5] | [6] | [10] | [7] | [8]

COc1ccc(S(=O)(=O)N2C(=O)[C@@](c3ccccc3OC)(N3C[C@H](O)C[C@H]3C(=O)N(C)C)c3cc(Cl)ccc32)c(OC)c1
inactive: [1] | [2] | [3] | [9] | [4] | [5] | [10] | [7] | [8]
active: [13] 5.99 µM

CC(=O)OCCOCCOCCOC(C)=O
inactive: [1] | [2] | [3] | [9] | [4] | [15] | [6] | [10] | [8]

O=C(O)Cc1ccccc1Nc1c(Cl)cccc1Cl
active: [14] 4.79 µM
not listed: [11] | [12] | [15] | [16] | [17] | [18] | [19]
inactive: all other assays above

Cc1cccc([N+](=O)[O-])c1C
inactive: [1] | [2] | [3] | [9] | [4] | [5] | [10] | [7] | [8]

Nc1nc(N)c2nc(CNc3ccc(C(=O)N[C@@H](CCC(=O)O)C(=O)O)cc3)cnc2n1
inactive: [1] | [2] | [3] | [9] | [5] | [10] | [7] | [8]
active: [11] 11.7 µM | [12] 0.189 µM

CCOC(=O)C(C)(C)Oc1ccc(Cl)cc1
inactive: [1] | [2] | [3] | [5] | [6] | [7] | [8]
active: [4] 69.7 µM | [10] 65.3 µM | [14] 2.86 µM

CC(=O)C(C)=CC1C(C)=CCCC1(C)C (stereo not given)
inactive: [1] | [2] | [3] | [9] | [4] | [5] | [10] | [7] | [14]

CCCCCCOCCO
inactive: [1] | [2] | [3] | [9] | [6] | [10]

Clc1cc(Cl)c(Cl)cc1Cl
inactive: [1] | [2] | [3] | [4] | [5] | [15] | [6] | [10] | [8]

CCCCCCC(=O)OCC
inactive: [1] | [2] | [3] | [9] | [5] | [15] | [6] | [10] | [7]

Cc1ccc(C)c(C)c1
not listed: [9] | [11] | [12] | [13] | [14]
inactive: all other assays above

COc1ccc2c(c1)c(CC(=O)O)c(C)n2C(=O)c1ccc(Cl)cc1
inactive: [1] | [2] | [3] | [9] | [4] | [5] | [6] | [10] | [7]
active: [14] 61.7 µM | [13] 82.5 µM

Cc1ccc(C)c(O)c1C
inactive: [1] | [3] | [9] | [4] | [5] | [6] | [10] | [7] | [12] | [8]
active: [11] 10.5 µM

CCCCCCCCCCCCCO
inactive: [2] | [3] | [9] | [4] | [5] | [10] | [7] | [8]

CCCCCCCCCCCCCCCCCC(=O)O
inactive: [1] | [2] | [9] | [4] | [5] | [6] | [10] | [8]

Cc1ccc(C(C)C)c(O)c1
inactive: [1] | [9] | [4] | [5] | [10] | [7] | [8]
